39 compounds from ChEMBL document CHEMBL3988442, “University of Dundee, Small-Polar-MMV Screening Library” (2021) can be followed below.

The first test deals with T1, Arginase-2, mitochondrial (Homo sapiens) (UniProt P78540).
T1 sequence (whole entry): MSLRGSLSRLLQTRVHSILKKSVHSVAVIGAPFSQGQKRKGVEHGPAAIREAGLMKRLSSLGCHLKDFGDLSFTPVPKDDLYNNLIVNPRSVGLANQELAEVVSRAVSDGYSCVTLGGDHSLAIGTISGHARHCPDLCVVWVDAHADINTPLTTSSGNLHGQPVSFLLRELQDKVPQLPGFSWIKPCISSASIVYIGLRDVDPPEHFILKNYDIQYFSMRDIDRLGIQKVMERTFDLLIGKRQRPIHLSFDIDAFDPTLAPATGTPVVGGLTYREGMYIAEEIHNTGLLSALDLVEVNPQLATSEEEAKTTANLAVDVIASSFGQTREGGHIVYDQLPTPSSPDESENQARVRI
As to the kind of experiment: in vitro enzyme assay to detect the production of urea directly proportional to the activity of Arginase II. Type of test: functional. On the set-up: scale not given: in the data most compounds retested in dose-response had high values. Conditions: 33.3 µM.
Consider `Cc1ccc(C2CCCCCN2Cc2cn(C)nc2C)s1` (stereo not drawn), for which the Percent Effect is -4.52%.

As for `Cc1cccc(COC[C@H]2CC[C@H]3[C@H](CCN3C(=O)CC3CC3)O2)n1`, the Percent Effect was 5.36%.

Take `CC(Cn1cccn1)NC(=O)N(C)Cc1ccc(Cl)s1` (stereo not drawn): the Percent Effect was -8.37%.

`Fc1ccc(-c2nnc(CN3CCOC(Cn4cncn4)C3)o2)cc1` (stereo not drawn): the Percent Effect was 3.56%.

Regarding `CCc1noc(C2CCCCN2C(=O)c2nnc3ccccc3n2)n1` (stereo not drawn), the Percent Effect was -7.57%.

Another test deals with T2, Proteasome subunit beta (Trypanosoma cruzi) (UniProt O96673).
T2 sequence (whole entry): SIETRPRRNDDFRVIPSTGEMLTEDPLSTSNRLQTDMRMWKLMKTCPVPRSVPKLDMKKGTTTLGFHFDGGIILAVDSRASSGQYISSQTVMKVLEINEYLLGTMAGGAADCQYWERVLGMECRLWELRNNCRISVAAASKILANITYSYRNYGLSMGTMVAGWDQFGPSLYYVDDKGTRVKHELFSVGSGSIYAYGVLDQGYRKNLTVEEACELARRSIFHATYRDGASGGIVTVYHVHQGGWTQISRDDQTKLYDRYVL
Put plainly: Trypanosoma cruzi proteasome chymotrypsin-like activity (TcProtChymo) assay. In kind it is functional. On the set-up: scale not given: in the data most compounds retested in dose-response had high values. As to conditions: 9.37 µM.
For the compound `CNC(=O)C1CCN(C(=O)c2ccn(-c3ccc(F)cc3)n2)CC1`, the Percent Effect worked out at 7.54%.

Turning to `COc1cccc([C@@H]2CN(C(=O)c3ccc(C)cc3O)C[C@H]2C(=O)O)c1`, the Percent Effect turned out to be 15.9%.

For `O=C(Cc1cccc(F)c1)NCCNCc1ccco1`, the Percent Effect amounted to 7.09%.

As for `Cc1ncsc1C(=O)NC1CCN(CC(=O)NCc2ccccc2)CC1`, the Percent Effect was 7.02%.

Regarding `CCN1CC(C(=O)N(C)Cc2ccon2)CC1=O` (stereo not drawn), the Percent Effect was 7.47%.

`COCc1c(C(=O)O)nnn1Cc1cccc(C(F)(F)F)c1`: the Percent Effect was 14.1%.

As to `O=C(NCC(O)c1cccc(F)c1)c1cccnc1O` (stereo not drawn), the Percent Effect came out at 5.05%.

As for `Cc1nc(CN2CCOC(Cn3cncn3)C2)nc2ccccc12` (stereo not drawn), the Percent Effect was found to be 9.62%.

`CCc1nnc2n1CCN(C(=O)CN(C)Cc1ccccc1)C2`: the Percent Effect came out at 4.32%.

Take `CCn1nc(C)c(CNC(=O)c2cn(CCC3CCCCN3)nn2)c1C` (stereo not drawn): the Percent Effect came to 9.77%.

For `CCS(=O)(=O)Nc1ccc(C(=O)NCCCN2CCCC2)cc1`, the Percent Effect was found to be 19.1%.

Turning to `COc1cccc(CN(C)C(=O)CSc2ccc3c(c2)OCCO3)c1`, the Percent Effect was determined as 6.62%.

On to `CC(C)c1cnc(CNc2c(F)cccc2-n2cccn2)o1`, for which the Percent Effect stood at 11.2%.

Consider `O=S(=O)(Cc1ccccc1F)NCCCN1CCCCC1`, for which the Percent Effect stood at 3.49%.

`CN(C)S(=O)(=O)N1CC[C@@H]2CN(Cc3cnn(C)c3)C[C@@H]2C1`: the Percent Effect was determined as 0.696%.

For the compound `CN(C(=O)Cc1ccc2c(c1)OCCO2)C1CCCC1`, the Percent Effect was 3.55%.

For the compound `C1CC(NCc2nc(C3CC3)no2)CN(Cc2noc(C3CC3)n2)C1` (stereo not drawn), the Percent Effect was 11.2%.

Turning to `COCCN1C[C@@H]2CCCO[C@@H]2[C@H](NC(=O)c2cnccn2)C1`, the Percent Effect was 3.59%.

On to `Cc1nc2cc(C(=O)N3CCCC(n4cncn4)C3)ccc2n1C` (stereo not drawn), for which the Percent Effect is -5.21%.

With `Cc1ccc(CN2CC(C(=O)N3CCCC3)C3(CCOCC3)C2)s1` (stereo not drawn), the Percent Effect was 2.05%.

On to `Cc1cc(C2CCCN(C(=O)c3cnn(C)c3)C2)ccn1` (stereo not drawn), for which the Percent Effect was found to be 12.3%.

`COC(=O)N1CCCN(C(=O)NCc2ccc(Cl)s2)CC1`: the Percent Effect worked out at 12.9%.

Take `NC(=O)CN1CCCN(C(=O)c2ccn(-c3ccccc3)n2)CC1`: the Percent Effect came out at 11.9%.

`CCc1nnc(CN2CCN(C(=O)c3cc4ccccc4[nH]3)CC2)o1`: the Percent Effect worked out at 2.83%.

For the compound `Cn1ncc2c(=O)[nH]c(CN3CCC(Cc4ccccc4)CC3)nc21`, the Percent Effect amounted to 7.7%.

As to `COCCN1C(=O)CO[C@H]2CN(Cc3c[nH]nc3-c3ccccc3)C[C@@H]21`, the Percent Effect was found to be 2.34%.

Consider `CC(C(N)=O)S(=O)(=O)Cc1cc(Cl)c2c(c1)OCO2` (stereo not drawn), for which the Percent Effect came out at 6.51%.

With `COc1ccc2cc(C(=O)N3CCCCC3CC(N)=O)[nH]c2c1` (stereo not drawn), the Percent Effect is 5.57%.

On to `CC(C)c1nccn1C1CCCN(C(=O)c2cnc[nH]2)C1` (stereo not drawn), for which the Percent Effect was 10.1%.

In the case of `COc1ccc(C(=O)N2CCC(Nc3ccc(C)nn3)CC2)c(F)c1`, the Percent Effect amounted to 12.7%.

Take `O=C(c1cnco1)N1C[C@@H]2CC[C@H](Oc3ccccc3F)[C@@H]2C1`: the Percent Effect worked out at 3.74%.

`CN(C)C(=O)Cc1nc(CN2CCOC(Cn3cccn3)C2)cs1` (stereo not drawn): the Percent Effect was determined as 10.6%.

With `Cc1ccoc1-c1nnc(CNCCn2cccn2)o1`, the Percent Effect worked out at 7.29%.

For the compound `O=C(NCc1cnc2n1CCN(Cc1ccsc1)CC2)C1CCC1`, the Percent Effect stood at 5.24%.

Consider `Cc1ccc(C2CCCCCN2Cc2cn(C)nc2C)s1` (stereo not drawn), for which the Percent Effect was 9.92%.

Consider `Cc1cccc(COC[C@H]2CC[C@H]3[C@H](CCN3C(=O)CC3CC3)O2)n1`, for which the Percent Effect is 6.96%.

As for `CC(Cn1cccn1)NC(=O)N(C)Cc1ccc(Cl)s1` (stereo not drawn), the Percent Effect was 0.409%.

Turning to `Fc1ccc(-c2nnc(CN3CCOC(Cn4cncn4)C3)o2)cc1` (stereo not drawn), the Percent Effect is -2.37%.

As for `CCc1noc(C2CCCCN2C(=O)c2nnc3ccccc3n2)n1` (stereo not drawn), the Percent Effect was 14.6%.

The species entered for the next test is Homo sapiens. As to the kind of experiment: To identify inhibition of the IFN signalling (Jak-Stat) pathway via expression of an eGFP reporter gene under the control of an IFN-stimulated response element (ISRE) containing MxA promoter. In kind it is functional. On the set-up: scale not given: direction of the effect not stated beside the values. As to conditions: 30 µM.
With `CNC(=O)C1CCN(C(=O)c2ccn(-c3ccc(F)cc3)n2)CC1`, the Percent Effect amounted to 8.4%.

For the compound `COc1cccc([C@@H]2CN(C(=O)c3ccc(C)cc3O)C[C@H]2C(=O)O)c1`, the Percent Effect came to 1.8%.

Take `O=C(Cc1cccc(F)c1)NCCNCc1ccco1`: the Percent Effect was 34.8%.

For the compound `Cc1ncsc1C(=O)NC1CCN(CC(=O)NCc2ccccc2)CC1`, the Percent Effect was -2.18%.

With `CCN1CC(C(=O)N(C)Cc2ccon2)CC1=O` (stereo not drawn), the Percent Effect stood at 13.7%.

On to `COCc1c(C(=O)O)nnn1Cc1cccc(C(F)(F)F)c1`, for which the Percent Effect was 5.79%.

On to `O=C(NCC(O)c1cccc(F)c1)c1cccnc1O` (stereo not drawn), for which the Percent Effect stood at 7.58%.

For the compound `Cc1nc(CN2CCOC(Cn3cncn3)C2)nc2ccccc12` (stereo not drawn), the Percent Effect is -20.1%.

Take `CCc1nnc2n1CCN(C(=O)CN(C)Cc1ccccc1)C2`: the Percent Effect was -5.24%.

Take `CCn1nc(C)c(CNC(=O)c2cn(CCC3CCCCN3)nn2)c1C` (stereo not drawn): the Percent Effect was -25.2%.

On to `CCS(=O)(=O)Nc1ccc(C(=O)NCCCN2CCCC2)cc1`, for which the Percent Effect was -9%.

On to `COc1cccc(CN(C)C(=O)CSc2ccc3c(c2)OCCO3)c1`, for which the Percent Effect is 6.47%.

Consider `CC(C)c1cnc(CNc2c(F)cccc2-n2cccn2)o1`, for which the Percent Effect is -14.6%.

`O=S(=O)(Cc1ccccc1F)NCCCN1CCCCC1`: the Percent Effect was -24.3%.

`CN(C)S(=O)(=O)N1CC[C@@H]2CN(Cc3cnn(C)c3)C[C@@H]2C1`: the Percent Effect came out at 33.3%.

Take `CN(C(=O)Cc1ccc2c(c1)OCCO2)C1CCCC1`: the Percent Effect was 14.1%.

`C1CC(NCc2nc(C3CC3)no2)CN(Cc2noc(C3CC3)n2)C1` (stereo not drawn): the Percent Effect amounted to 27%.

For `COCCN1C[C@@H]2CCCO[C@@H]2[C@H](NC(=O)c2cnccn2)C1`, the Percent Effect was -4.03%.

With `Cc1nc2cc(C(=O)N3CCCC(n4cncn4)C3)ccc2n1C` (stereo not drawn), the Percent Effect was found to be 0.593%.

Consider `Cc1ccc(CN2CC(C(=O)N3CCCC3)C3(CCOCC3)C2)s1` (stereo not drawn), for which the Percent Effect was found to be 5.33%.

For `Cc1cc(C2CCCN(C(=O)c3cnn(C)c3)C2)ccn1` (stereo not drawn), the Percent Effect is -13.7%.

Regarding `COC(=O)N1CCCN(C(=O)NCc2ccc(Cl)s2)CC1`, the Percent Effect amounted to 19.3%.

On to `NC(=O)CN1CCCN(C(=O)c2ccn(-c3ccccc3)n2)CC1`, for which the Percent Effect came out at 13.7%.

Take `CCc1nnc(CN2CCN(C(=O)c3cc4ccccc4[nH]3)CC2)o1`: the Percent Effect is -20%.

In the case of `Cn1ncc2c(=O)[nH]c(CN3CCC(Cc4ccccc4)CC3)nc21`, the Percent Effect is -0.345%.

With `COCCN1C(=O)CO[C@H]2CN(Cc3c[nH]nc3-c3ccccc3)C[C@@H]21`, the Percent Effect stood at 19.6%.

With `CC(C(N)=O)S(=O)(=O)Cc1cc(Cl)c2c(c1)OCO2` (stereo not drawn), the Percent Effect was found to be 7.44%.

As to `COc1ccc2cc(C(=O)N3CCCCC3CC(N)=O)[nH]c2c1` (stereo not drawn), the Percent Effect was -10.4%.

As for `CC(C)c1nccn1C1CCCN(C(=O)c2cnc[nH]2)C1` (stereo not drawn), the Percent Effect was -0.618%.

For the compound `COc1ccc(C(=O)N2CCC(Nc3ccc(C)nn3)CC2)c(F)c1`, the Percent Effect was determined as 25.4%.

For the compound `O=C(c1cnco1)N1C[C@@H]2CC[C@H](Oc3ccccc3F)[C@@H]2C1`, the Percent Effect is 25.5%.

As to `CN(C)C(=O)Cc1nc(CN2CCOC(Cn3cccn3)C2)cs1` (stereo not drawn), the Percent Effect is -2.04%.

In the case of `Cc1ccoc1-c1nnc(CNCCn2cccn2)o1`, the Percent Effect amounted to 23.9%.

For `O=C(NCc1cnc2n1CCN(Cc1ccsc1)CC2)C1CCC1`, the Percent Effect was -5.3%.

Turning to `Cc1ccc(C2CCCCCN2Cc2cn(C)nc2C)s1` (stereo not drawn), the Percent Effect is -5.04%.

With `Cc1cccc(COC[C@H]2CC[C@H]3[C@H](CCN3C(=O)CC3CC3)O2)n1`, the Percent Effect is 15.9%.

`CC(Cn1cccn1)NC(=O)N(C)Cc1ccc(Cl)s1` (stereo not drawn): the Percent Effect came to 2.27%.

As for `Fc1ccc(-c2nnc(CN3CCOC(Cn4cncn4)C3)o2)cc1` (stereo not drawn), the Percent Effect came out at 19.6%.

`CCc1noc(C2CCCCN2C(=O)c2nnc3ccccc3n2)n1` (stereo not drawn): the Percent Effect was -16.9%.
